PubChem BioAssay (NCI)
“And” between values parts separate entries of the source, which are not always exact repeats. Equal values may be shown once. This is part of a sample that, as a whole, favours compounds with a hit. Of some 83,000 tested, about 20% had one in any assay.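 Interpretation: 100, growth as untreated; towards 0, rising growth inhibition; 0, no net growth; 0 to -100, cell death. Compounds scoring below 10 were considered active.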 The source made the active and inactive calls.

Assays:
Experiment in all cases: NCI-60 one-dose screen, 48 h (100 = growth as untreated, 0 = no growth, -100 = all killed)
Details in all cases: 10 µM
NCI-H23 lung = tested on: NCI-H23 lung
NCI-H522 lung = tested on: NCI-H522 lung
MDA-MB-231 breast = tested on: MDA-MB-231 breast
M14 melanoma = tested on: M14 melanoma
SK-MEL-5 melanoma = tested on: SK-MEL-5 melanoma
UACC-62 melanoma = tested on: UACC-62 melanoma
LOX IMVI melanoma = tested on: LOX IMVI melanoma
CCRF-CEM leukemia = tested on: CCRF-CEM leukemia
SR leukemia = tested on: SR leukemia
OVCAR-8 ovarian = tested on: OVCAR-8 ovarian
OVCAR-5 ovarian = tested on: OVCAR-5 ovarian
SK-OV-3 ovarian = tested on: SK-OV-3 ovarian
IGROV1 ovarian = tested on: IGROV1 ovarian
HS 578T breast = tested on: HS 578T breast
NCI/ADR-RES ovarian = tested on: NCI/ADR-RES ovarian
T-47D breast = tested on: T-47D breast
SW-620 colon = tested on: SW-620 colon
MCF7 breast = tested on: MCF7 breast
HCT-116 colon = tested on: HCT-116 colon
KM12 colon = tested on: KM12 colon

With C/C=C\C(=O)O[C@@H]1CC2O[C@@H]3C=C(C)C(=O)C[C@]3(C)[C@]1(C)[C@]21CO1 the growth (NCI-H23 lung) was -21.3% (active), the growth (NCI-H522 lung) was -18.4% (active) and the growth (MDA-MB-231 breast) was -21.1% (active). For the same compound, the growth (M14 melanoma) was -78.6% (active), the growth (SK-MEL-5 melanoma) was -57% (active) and the growth (UACC-62 melanoma) was -27.2% (active). For the same compound, the growth (LOX IMVI melanoma) was -56.3% (active), the growth (CCRF-CEM leukemia) was -12.8% (active) and the growth (SR leukemia) was -13.1% (active). The growth (OVCAR-8 ovarian) was 0.288% (active), the growth (OVCAR-5 ovarian) was -3.51% (active) and the growth (SK-OV-3 ovarian) was -15.1% (active). The growth (IGROV1 ovarian) was 1.08% (active), the growth (HS 578T breast) was -2.98% (active) and the growth (NCI/ADR-RES ovarian) was -3.97% (active). The growth (T-47D breast) was -24% (active), the growth (SW-620 colon) was 0.59% (active) and the growth (MCF7 breast) was 0.933% (active). The growth (HCT-116 colon) was -29.4% (active) and the growth (KM12 colon) was 3.28% (active).

With CC(C)(O)/C=C/C(=O)[C@](C)(O)[C@H]1[C@H](O)C[C@@]2(C)[C@H]3CC=C4[C@@H](C[C@H](O)C(=O)C4(C)C)[C@]3(C)C(=O)C[C@]12C the growth (NCI-H23 lung) was 27.7% (inactive), the growth (NCI-H522 lung) was -42.5% (active) and the growth (MDA-MB-231 breast) was 10.4% (inactive). The growth (M14 melanoma) was 17.1% (inactive), the growth (SK-MEL-5 melanoma) was 1.6% (active) and the growth (UACC-62 melanoma) was -2.65% (active). For the same compound, the growth (LOX IMVI melanoma) was -13.8% (active), the growth (CCRF-CEM leukemia) was 3.53% (active) and the growth (SR leukemia) was 8.56% (active). For the same compound, the growth (OVCAR-8 ovarian) was 23% (inactive), the growth (OVCAR-5 ovarian) was 35.1% (inactive) and the growth (SK-OV-3 ovarian) was -8.31% (active). For the same compound, the growth (IGROV1 ovarian) was -24.4% (active), the growth (HS 578T breast) was 3.77% (active) and the growth (NCI/ADR-RES ovarian) was 24.7% (inactive). For the same compound, the growth (T-47D breast) was 27.2% (inactive), the growth (SW-620 colon) was 22.9% (inactive) and the growth (MCF7 breast) was 13% (inactive). For the same compound, the growth (HCT-116 colon) was 13.9% (inactive) and the growth (KM12 colon) was 42.2% (inactive).

With COc1cc2c(O[C@@H]3OC[C@H](OC(C)=O)[C@H](OC(C)=O)[C@H]3O)c3c(c(-c4ccc5c(c4)OCO5)c2cc1OC)C(=O)OC3 the growth (NCI-H23 lung) was 46.3% (inactive), the growth (NCI-H522 lung) was 4.7% (active) and the growth (MDA-MB-231 breast) was 13.7% (inactive). The growth (M14 melanoma) was -17.9% (active), the growth (LOX IMVI melanoma) was -53.7% (active) and the growth (CCRF-CEM leukemia) was 20.1% (inactive). For the same compound, the growth (SR leukemia) was 2.16% (active), the growth (OVCAR-8 ovarian) was 24.3% (inactive) and the growth (OVCAR-5 ovarian) was 73% (inactive). The growth (SK-OV-3 ovarian) was 23.8% (inactive), the growth (IGROV1 ovarian) was 47.9% (inactive) and the growth (HS 578T breast) was 60.3% (inactive). For the same compound, the growth (NCI/ADR-RES ovarian) was 37.7% (inactive), the growth (T-47D breast) was -2.78% (active) and the growth (SW-620 colon) was 14.1% (inactive). For the same compound, the growth (MCF7 breast) was 36.9% (inactive), the growth (HCT-116 colon) was 9.2% (active) and the growth (KM12 colon) was 27.8% (inactive).

For CC1=C[C@H]2O[C@@H]3C[C@H]4OC(=O)/C=C\C=C\[C@H]([C@@H](C)O)OCC/C(C)=C/C(=O)OC[C@@]2(CC1)[C@]4(C)[C@]31CO1, the growth (NCI-H23 lung) was -36.1% (active), the growth (NCI-H522 lung) was -39.3% (active) and the growth (MDA-MB-231 breast) was -29.6% (active). For the same compound, the growth (M14 melanoma) was -73.7% (active), the growth (SK-MEL-5 melanoma) was -89.2% (active) and the growth (UACC-62 melanoma) was -58.6% (active). For the same compound, the growth (LOX IMVI melanoma) was -81.1% (active), the growth (CCRF-CEM leukemia) was -11.5% (active) and the growth (SR leukemia) was -9.9% (active). For the same compound, the growth (OVCAR-8 ovarian) was -24.4% (active), the growth (OVCAR-5 ovarian) was -14.8% (active) and the growth (SK-OV-3 ovarian) was -23.5% (active). For the same compound, the growth (IGROV1 ovarian) was -10.7% (active), the growth (HS 578T breast) was -9.53% (active) and the growth (NCI/ADR-RES ovarian) was -20% (active). The growth (T-47D breast) was -20% (active), the growth (SW-620 colon) was 0.094% (active) and the growth (MCF7 breast) was -10.6% (active). For the same compound, the growth (HCT-116 colon) was -28.7% (active) and the growth (KM12 colon) was 3.74% (active).

CC(=O)O[C@@H]1[C@@H]2O[C@H]2[C@@](C)(O)C(=O)[C@@H](C)C/C=C/[C@H]2[C@@H]3O[C@]3(C)[C@@H](C)C3[C@H](Cc4ccccc4)NC(=O)[C@@]312 (stereo partly specified) was tested, and the growth (NCI-H23 lung) was 70.4% (inactive), the growth (NCI-H522 lung) was 18.2% (inactive) and the growth (MDA-MB-231 breast) was 22% (inactive). For the same compound, the growth (M14 melanoma) was 65.2% (inactive), the growth (SK-MEL-5 melanoma) was 71% (inactive) and the growth (UACC-62 melanoma) was 78.8% (inactive). The growth (LOX IMVI melanoma) was 14.7% (inactive), the growth (CCRF-CEM leukemia) was 44.2% (inactive) and the growth (SR leukemia) was 60.7% (inactive). The growth (OVCAR-8 ovarian) was 84.4% (inactive), the growth (OVCAR-5 ovarian) was 96.3% (inactive) and the growth (SK-OV-3 ovarian) was 22.9% (inactive). For the same compound, the growth (IGROV1 ovarian) was 54.7% (inactive), the growth (HS 578T breast) was 4.92% (active) and the growth (NCI/ADR-RES ovarian) was 82% (inactive). For the same compound, the growth (T-47D breast) was 33.6% (inactive), the growth (SW-620 colon) was 55.5% (inactive) and the growth (MCF7 breast) was 56.8% (inactive). For the same compound, the growth (HCT-116 colon) was 54.9% (inactive) and the growth (KM12 colon) was 66.6% (inactive).

In the case of O=C(CCCc1ccc(N(CCCl)CCCl)cc1)OCc1ccccc1, the growth (NCI-H23 lung) is reported as 89.3% (inactive), the growth (NCI-H522 lung) is reported as 84.3% (inactive) and the growth (MDA-MB-231 breast) is reported as 103% (inactive). For the same compound, the growth (M14 melanoma) was 95.1% (inactive), the growth (SK-MEL-5 melanoma) was 93.7% (inactive) and the growth (UACC-62 melanoma) was 77.8% (inactive). For the same compound, the growth (LOX IMVI melanoma) was 77.2% (inactive), the growth (CCRF-CEM leukemia) was 82.1% (inactive) and the growth (SR leukemia) was 42.2% (inactive). The growth (OVCAR-8 ovarian) was 89.7% (inactive), the growth (OVCAR-5 ovarian) was 117% (inactive) and the growth (SK-OV-3 ovarian) was 108% (inactive). The growth (IGROV1 ovarian) was 87.8% (inactive), the growth (HS 578T breast) was 114% (inactive) and the growth (NCI/ADR-RES ovarian) was 93.9% (inactive). The growth (T-47D breast) was 75.6% (inactive), the growth (SW-620 colon) was 91.1% (inactive) and the growth (MCF7 breast) was 81.8% (inactive). The growth (HCT-116 colon) was 92.7% (inactive) and the growth (KM12 colon) was 99.7% (inactive).

With C/C=C/CC(C)C(O)[C@H](NC(=O)[C@@H]1CCCN1C(=O)C(C)(C)NC(=O)CCCCCCCCC)C(=O)N[C@@](C)(CC)C(=O)N[C@@H](CCC(N)=O)C(=O)N[C@H](CCC(N)=O)C(=O)NC(C)(C)C(=O)N[C@@](C)(CC)C(=O)N[C@@H](CCC(N)=O)C(=O)N[C@H](CC(C)C)C(=O)N[C@H](CO)CC(C)C (stereo partly specified) the growth (NCI-H23 lung) was 105% (inactive) and -48.3% (active), the growth (NCI-H522 lung) was 101% (inactive) and -77.6% (active) and the growth (MDA-MB-231 breast) was 106% (inactive) and -96.8% (active). The growth (M14 melanoma) was 100% (inactive) and -67.5% (active), the growth (SK-MEL-5 melanoma) was 99.9% (inactive) and -90.2% (active) and the growth (UACC-62 melanoma) was 96% (inactive) and -96.8% (active). The growth (LOX IMVI melanoma) was 101% (inactive) and -88.2% (active), the growth (CCRF-CEM leukemia) was 98.9% (inactive) and -46.2% (active) and the growth (SR leukemia) was 92% (inactive) and 11.3% (inactive). The growth (OVCAR-8 ovarian) was 99.4% (inactive) and -48.6% (active), the growth (OVCAR-5 ovarian) was 106% (inactive) and -64.3% (active) and the growth (SK-OV-3 ovarian) was 111% (inactive) and -11.2% (active). The growth (IGROV1 ovarian) was 106% (inactive) and -23.2% (active), the growth (HS 578T breast) was 109% (inactive) and -71.9% (active) and the growth (NCI/ADR-RES ovarian) was 106% (inactive) and -38.7% (active). For the same compound, the growth (T-47D breast) was 95.9% (inactive) and -31.3% (active), the growth (SW-620 colon) was 99.1% (inactive) and 3.5% (active) and the growth (MCF7 breast) was 96.1% (inactive) and -68.2% (active). The growth (HCT-116 colon) was 102% (inactive) and 0.686% (active) and the growth (KM12 colon) was 108% (inactive) and -60.9% (active).

For COc1cc(OC)c(S(=O)(=O)N(CCCl)CCCl)cc1C(=O)/C=C/c1ccc(Cl)cc1, the growth (NCI-H522 lung) was 83.5% (inactive), the growth (MDA-MB-231 breast) was 67.1% (inactive) and the growth (M14 melanoma) was 68.4% (inactive). The growth (SK-MEL-5 melanoma) was 87.1% (inactive), the growth (UACC-62 melanoma) was 51.1% (inactive) and the growth (CCRF-CEM leukemia) was 16.4% (inactive). The growth (SR leukemia) was 10.1% (inactive), the growth (OVCAR-8 ovarian) was 59.8% (inactive) and the growth (OVCAR-5 ovarian) was 107% (inactive). The growth (SK-OV-3 ovarian) was 79% (inactive), the growth (IGROV1 ovarian) was 76.3% (inactive) and the growth (HS 578T breast) was 78.6% (inactive). For the same compound, the growth (NCI/ADR-RES ovarian) was 52.3% (inactive), the growth (T-47D breast) was 74.4% (inactive) and the growth (SW-620 colon) was 48.7% (inactive). The growth (MCF7 breast) was 15.8% (inactive), the growth (HCT-116 colon) was 49.2% (inactive) and the growth (KM12 colon) was 23.4% (inactive).
